In PubChem BioAssay AID652190 (Johns Hopkins Ion Channel Center, 2013):
Active and inactive are the calls of the source.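 The calls were made as follows: active = peak inhibition above 30% at some tested dose, together with a fitted dose response curve; inactive = no inhibition at all doses, or no curve obtained.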

target: Inward rectifier potassium channel 2 (Mus musculus) (UniProt P35561); experiment: off-target blockade of inward rectifier Kir2.1 – cell-based, FluxOR thallium flux, HEK293, CRC, selectivity assay for TASK1 inhibitor project, SAR follow-up (AID 652190); conditions: Kir2.1-expressing cells; series mostly up to 30 µM; fluorescence ratio, lower = inhibition: at the top concentration
Sequence (P35561 whole entry, looked up): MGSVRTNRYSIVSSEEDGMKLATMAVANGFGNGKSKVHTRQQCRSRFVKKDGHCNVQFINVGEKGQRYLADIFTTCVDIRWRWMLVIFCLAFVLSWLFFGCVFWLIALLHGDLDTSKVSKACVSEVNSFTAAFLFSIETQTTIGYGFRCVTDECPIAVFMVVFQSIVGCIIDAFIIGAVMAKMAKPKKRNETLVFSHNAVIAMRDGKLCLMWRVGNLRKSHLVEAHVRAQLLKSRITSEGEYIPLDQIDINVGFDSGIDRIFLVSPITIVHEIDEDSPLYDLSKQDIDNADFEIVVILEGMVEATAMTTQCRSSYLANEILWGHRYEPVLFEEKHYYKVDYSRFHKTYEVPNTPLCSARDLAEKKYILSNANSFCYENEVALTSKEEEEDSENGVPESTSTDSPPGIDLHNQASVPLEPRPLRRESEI

SMILES | fluorescence ratio, lower = inhibition
COc1ccccc1C(=O)Nc1cccc(NC(=O)c2cccc3ccccc23)c1 | 1.82 (inactive)
CCCC(=O)C1CCN(c2ncnc3c2CN(C(=O)c2ccc(-c4ccccc4)cc2)CC3)CC1 | 1.51 (inactive)
COc1ccccc1C(=O)Nc1cc(NC(=O)c2ccccc2C(C)C)ccc1F | 1.84 (inactive)
CC(C)Oc1ccccc1C(=O)Nc1cccc(NC(=O)c2ccccc2OC(F)(F)F)c1 | 1.86 (inactive)
COc1c(F)cccc1C(=O)Nc1cccc(NC(=O)c2cccc(C)c2)c1 | 1.33 (inactive)
CC(C)c1ccccc1C(=O)Nc1cccc(NC(=O)c2ccccc2OC(F)(F)F)c1 | 1.83 (inactive)
COc1ccccc1C(=O)Nc1cc(NC(=O)c2cccc(C)c2)ccc1F | 1.34 (inactive)
COc1ccc(F)cc1C(=O)Nc1cccc(NC(=O)c2cccc(C)c2)c1 | 1.44 (inactive)
COc1ccc(CC(=O)NCc2ccccc2-c2ccccc2C(=O)NCc2ccc(F)cc2F)cc1 | 1.35 (inactive)
Cc1cccc(C(=O)Nc2cccc(NC(=O)c3cccc(F)c3)c2)c1 | 1.4 (inactive)
COc1cnccc1C(=O)Nc1cccc(NC(=O)c2cccc(C)c2)c1 | 1.23 (inactive)
